This assay concerns Trypanosoma brucei. In words: Trypanosoma brucei 72 hour study. Format: functional, organism-based. More on the design: scale not given: in the data most compounds retested in dose-response had high values.

The values that follow come from ChEMBL document CHEMBL3988442, “University of Dundee, Small-Polar-MMV Screening Library” (2021).

The campaign covered roughly 66,000 compounds. About 960 (1.5%) showed an effect of 50% or more. What follows is part of a selection rich in strong results, with near analogues and random picks from the rest.

For the compound `COc1cc(Oc2cnc3ccccc3n2)ccc1CN1CCCC1`, for the setting “30 µM, 30.03 µM”, the “Percent Effect” value is reported as -18.27%.

With `CC1CCCCN1C(=O)c1n[nH]c(=O)c2ccccc12` (stereo not drawn), for the setting “30.3 µM, […]”, the “Percent Effect” value is reported as -7.93%.

Consider `Cn1nnc2c1CCN(Cc1ccncc1)C2COCC1CC1.O=C(O)C(F)(F)F.O=C(O)C(F)(F)F` (stereo not drawn), for which the “Percent Effect” value (30 µM, 30.03 µM) is listed as 49.24%.

For `CCOCc1ccccc1NC(=O)NCC(C)(O)c1ccsc1` (stereo not drawn), the “Percent Effect” value (30 µM, 30.03 µM) came out at 56.33%.

For `CCOCc1ccccc1NC(=O)NCC(C)(O)c1cc(C)oc1C` (stereo not drawn), the “Percent Effect” value (30 µM, 30.03 µM) was -15.34%.

With `CCOCc1ccccc1NC(=O)NCC(C)(O)c1cccs1` (stereo not drawn), the “Percent Effect” value (30 µM, 30.03 µM) is on record as -46.58%.

As for `Cc1nonc1CN(C)c1nc(-c2ccco2)nc2c1CCN(C)CC2`, the “Percent Effect” value (30 µM, 30.03 µM) is recorded as -56.96%.

Take `COc1ccc(-c2nc(CCNC(=O)NC3CCC(O)CC3)co2)cc1` (stereo not drawn): where the note is “30 µM, 30.03 µM”, the “Percent Effect” value is given as -54.4%.

For `O=C(NCCc1coc(-c2ccc(F)cc2)n1)NC1CC1`, the “Percent Effect” value was 99.81% (10 µM) and 99.45% (30.3 µM, […]).

For the compound `Cc1ccc(-c2nc(CCNC(=O)NC3CCC(O)CC3)co2)cc1` (stereo not drawn), the “Percent Effect” value is -4.374% (10 µM) and 17.54% (30.3 µM, […]).

Take `O=C(NCCc1coc(-c2ccccc2)n1)NC1CC1`: the “Percent Effect” value is listed as 101.4% (10 µM) and 100% (30.3 µM, […]).

Turning to `O=C(NCCc1coc(-c2ccc(F)cc2)n1)NC1CCC(O)CC1` (stereo not drawn), for the setting “30 µM, 30.03 µM”, the “Percent Effect” value is listed as -16.25%.

Take `Cc1ccc(-c2nc(CCNC(=O)NC3CCN(C)CC3)co2)cc1`: the “Percent Effect” value (30 µM, 30.03 µM) came out at 6.387%.

With `CO[C@@H]1CN(c2ccccc2)S(=O)(=O)[C@@]12CCN(C(=O)N(C)C)C2`, the “Percent Effect” value (30.3 µM, […]) came to 5.082%.

Consider `O=C1C[C@H]2CC[C@@H](CN1)N2C(=O)CCc1ccsc1`, for which the “Percent Effect” value (30.3 µM, […]) came to 5.085%.

For the compound `CCc1n[nH]c(C2CN(C(=O)c3ncoc3C(C)C)CCO2)n1` (stereo not drawn), where the note is “30.3 µM, […]”, the “Percent Effect” value turned out to be 10.22%.

`Cc1sc2nc(CCN)nc(N(C)CCCC3CCCO3)c2c1C` (stereo not drawn): under “30 µM, 30.03 µM”, the “Percent Effect” value is recorded as 73.15%.

As for `Cc1sc2nc(CCN)nc(N(CCN(C)C)CC3CCCO3)c2c1C` (stereo not drawn), the “Percent Effect” value (30 µM, 30.03 µM) is listed as 33.05%.

`COCCN(CC1CC1)c1nc(CCN)nc2ccccc12`: where the note is “30 µM, 30.03 µM”, the “Percent Effect” value was determined as 27.63%.

`COCCN(CC1CC1)c1nc(CCN)nc2sc(C)c(C)c12`: the “Percent Effect” value (30 µM, 30.03 µM) came to 105.1%.

Turning to `COCCN(Cc1cccs1)c1nc(CCN)nc2ccccc12`, under “30 µM, 30.03 µM”, the “Percent Effect” value came out at 3.665%.

As for `CCN(CCN(C)C)c1nc(CCN)nc2sc(C)c(C)c12`, the “Percent Effect” value (30 µM, 30.03 µM) is given as -19.52%.

With `O=C(O)C(F)(F)F.O=C1CCC2(CCN(Cc3nccs3)CC2)N1Cc1ccccc1`, under “30 µM, 30.03 µM”, the “Percent Effect” value is recorded as -8.129%.

For the compound `O=C(O)C(F)(F)F.O=C1CC[C@H]2[C@H](CCN2C(=O)C2CCOC2)N1Cc1ccncc1` (stereo partly drawn), the “Percent Effect” value (30 µM, 30.03 µM) is recorded as -22.31%.

On to `Cc1noc(C)c1CN1C[C@H](OCC2CCN(C)CC2)[C@H]2COC[C@H]21.O=C(O)C(F)(F)F.O=C(O)C(F)(F)F`, for which the “Percent Effect” value (30.3 µM, […]) is recorded as -21.15%.

Consider `Cc1nc(COCC2CN(C(=O)N(C)C)Cc3nccn3C2)cs1.O=C(O)C(F)(F)F` (stereo not drawn), for which the “Percent Effect” value (30.3 µM, […]) was -49.05%.

As for `CCn1ncc2c1C(COC)CN(Cc1cccnc1)C2.O=C(O)C(F)(F)F.O=C(O)C(F)(F)F.O=C(O)C(F)(F)F` (stereo not drawn), the “Percent Effect” value (30.3 µM, […]) is listed as -94.72%.

`COc1cc(N2CC[C@@H](O)[C@@H]2Cc2ccncc2)ncn1.O=C(O)C(F)(F)F`: the “Percent Effect” value (30 µM, 30.03 µM) was 35.07%.

Regarding `COc1ncccc1-c1ncccc1NC(=O)C(C)C`, the “Percent Effect” value (30 µM, 30.03 µM) came out at 34.88%.

`COc1ccc(F)c(-c2ncccc2NC(=O)C(C)C)c1`: under “30 µM, 30.03 µM”, the “Percent Effect” value was 20.56%.

Turning to `COc1cc(F)ccc1-c1ncccc1NC(=O)C(C)C`, the “Percent Effect” value (30 µM, 30.03 µM) is reported as 52.34%.

In the case of `Cl.Nc1ncnc2nc(C3CCCCN3)ccc12` (stereo not drawn), where the note is “30.3 µM, […]”, the “Percent Effect” value was 5.297%.

Consider `COCCN1CCC(CN(CC2CCCO2)C(=O)CNC(C)=O)CC1` (stereo not drawn), for which the “Percent Effect” value (30 µM, 30.03 µM) was 3.281%.

On to `CCn1cc(CN2CCCN(C(=O)CCn3cc(C)cn3)CC2)cn1`, for which the “Percent Effect” value reads like this: (30.3 µM, […]) -9.74%; (10 mM, 10 mM as filed; unlikely as a test dose) -22.46%.

On to `CCCNC(=O)c1cc(-c2cnc(N3CCCC3)nc2)cn1C`, for which the “Percent Effect” value (30.3 µM, […]) is recorded as -994.8%.

Regarding `CN(C)CCNC(=O)c1cc(-c2cnc(N3CCCC3)nc2)cn1C.O=C(O)C(F)(F)F`, under “30 µM, 30.03 µM”, the “Percent Effect” value came to 97.37%.

With `CN(C)CCNC(=O)c1cc(-c2cnc(N3CCOCC3)nc2)cn1C.O=C(O)C(F)(F)F`, for the setting “30.3 µM, […]”, the “Percent Effect” value is -753.9%.

With `Cl.Cn1nc(C2CCCN(Cc3cc(F)ccc3F)C2)c2nccnc21` (stereo not drawn), the “Percent Effect” value (30.3 µM, […]) is on record as 20.63%.

`CN1[C@@H](C(=O)NCC2CC2)C[C@H]2CN(Cc3ccsc3)C[C@H]21.O=C(O)C(F)(F)F.O=C(O)C(F)(F)F`: under “30.3 µM, […]”, the “Percent Effect” value is recorded as -48.96%.

In the case of `Cn1nc(COCC2CC2)c2c1CN(CC1CC1)CC2.O=C(O)C(F)(F)F.O=C(O)C(F)(F)F`, the “Percent Effect” value (30.3 µM, […]) is -59.62%.

Consider `CSc1cccc(CN(C)C(=O)c2ccc(C3CCCNC3)cc2)c1` (stereo not drawn), for which the “Percent Effect” value (30 µM, 30.03 µM) is given as 45.3%.

Consider `O=C(NCc1ccc2c(c1)OCO2)c1ccccc1C1CCNC1` (stereo not drawn), for which the “Percent Effect” value (30 µM, 30.03 µM) came to 75.73%.

`O=C(NCc1ccc2c(c1)CCCO2)c1ccccc1C1CCNC1` (stereo not drawn): where the note is “30 µM, 30.03 µM”, the “Percent Effect” value was -18.86%.

`CN(Cc1ccc2c(c1)OCO2)C(=O)c1ccc(C2CCCNC2)cc1` (stereo not drawn): the “Percent Effect” value (30 µM, 30.03 µM) came out at 78.75%.
